Bioassay records (PubChem BioAssay)
KLK7 zymogen act: activates the human kallikrein-7 zymogen | P49862 | purified proKLK7, EDANS-DABCYL substrate fluorescence; 100% is mature enzyme control, 0% vehicle | activation, % at 7 µM | hit rate 0.9% among 370,000 | AID 652039;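 active = activation above the mean of all tested compounds plus 3 SD, computed per campaign excluding outliers beyond control limits, cut at about 13% in these data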
NPR1 activator: GC-A (human) enzyme activation | activation, % at 10 µM | HEK293 GC-A cells, cGMP TR-FRET, EC30 ANP; 0% at EC30 ANP, 100% saturating ANP | P16066 | hit rate 0.14% among 370,000; in the data active = activation above about 40%
HIF activator: HIF pathway transcriptional activation. U2OS HRE-luciferase reporter, luminescence; normalized: DMSO 0%, desferrioxamine 100%. activation, % at 7.5 µM (by protocol). hit rate 0.32% among 300,000. AID 1910;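 active = mean activation of at least 10% of the iron chelator positive control signal, with at least half of replicates also reaching 10%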
GC-B act: GC-B (human) receptor activation; P20594; HEK293-GC-B cells, CNP EC30, cGMP TR-FRET; 0% at EC30 CNP, 100% saturating CNP; activation, % at 10 µM; hit rate 0.11% among 370,000;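 active = activation at 10 µM reaching about 35% in either raw or pattern-adjusted values, limit read from the data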
Target sequence (P20594 whole entry, looked up): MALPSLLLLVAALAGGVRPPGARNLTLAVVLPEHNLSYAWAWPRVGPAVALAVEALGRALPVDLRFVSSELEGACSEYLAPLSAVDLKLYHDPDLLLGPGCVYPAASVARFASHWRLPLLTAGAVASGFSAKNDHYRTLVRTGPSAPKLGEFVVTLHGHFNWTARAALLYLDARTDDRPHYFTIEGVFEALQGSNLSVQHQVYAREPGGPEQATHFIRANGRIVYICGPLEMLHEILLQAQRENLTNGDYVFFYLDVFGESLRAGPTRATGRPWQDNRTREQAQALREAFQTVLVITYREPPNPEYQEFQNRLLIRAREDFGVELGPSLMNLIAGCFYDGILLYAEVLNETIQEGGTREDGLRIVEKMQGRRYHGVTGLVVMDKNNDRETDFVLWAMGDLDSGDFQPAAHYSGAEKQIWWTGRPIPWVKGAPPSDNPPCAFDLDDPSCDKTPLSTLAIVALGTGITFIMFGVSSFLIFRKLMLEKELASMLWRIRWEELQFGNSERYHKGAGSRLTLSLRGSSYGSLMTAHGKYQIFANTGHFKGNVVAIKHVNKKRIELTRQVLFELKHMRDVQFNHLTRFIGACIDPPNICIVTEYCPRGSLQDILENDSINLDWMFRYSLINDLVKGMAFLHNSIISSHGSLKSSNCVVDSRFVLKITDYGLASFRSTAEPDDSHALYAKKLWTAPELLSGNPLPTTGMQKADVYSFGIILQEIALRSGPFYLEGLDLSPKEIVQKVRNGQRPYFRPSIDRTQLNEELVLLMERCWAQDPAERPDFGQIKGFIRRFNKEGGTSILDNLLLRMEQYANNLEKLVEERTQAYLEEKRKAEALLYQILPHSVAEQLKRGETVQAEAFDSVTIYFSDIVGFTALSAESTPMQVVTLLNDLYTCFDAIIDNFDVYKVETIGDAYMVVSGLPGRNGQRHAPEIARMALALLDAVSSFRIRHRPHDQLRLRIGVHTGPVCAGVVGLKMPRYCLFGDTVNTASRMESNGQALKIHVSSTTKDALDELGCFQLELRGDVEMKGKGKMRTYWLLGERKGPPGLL
KLK7 act conf: proKLK7 activation, confirmation. AID 686949. shares compounds with KLK7 zymogen act. hit rate 68% among 3,200. activation, % at 7 µM. purified proKLK7, EDANS-DABCYL substrate fluorescence; scaled: vehicle 0, mature enzyme 100;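 active = activation, as change over the incubation, above the mean of all tested compounds plus 3 SD, cut at about 13% in these data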
EDANS interfere: optically interferes with EDANS-DABCYL signal, flagging KLK7 hits; shares compounds with KLK7 zymogen act; EDANS-DABCYL substrate fluorescence interference, no enzyme, 4 h; solvent 0%, active enzyme control 100%; activation, % at 7 µM; hit rate 80% among 3,200;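 active = activation above the all-compound mean plus 3 SD, ignoring values outside control-based bounds, cut at about 4.8% in these data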;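 also: value is the 4 h activation minus the activation read at time zero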
EDANS interf: optically interferes with EDANS-DABCYL fluorescence, kallikrein-7 activator counter-screen. shares compounds with KLK7 zymogen act. EC50, µM. EDANS-DABCYL peptide fluorescence interference, no enzyme. hit rate 20% among 250;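 active = compounds that raise the fluorescence signal in this interference counterscreen, with EC50 at or below 10 µM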;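 also: intact quenched peptide substrate alone read at 355 nm excitation and 520 nm emission; signal is fluorescence gain from T0 to T4 after four hours at room temperature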
Active calls of the source: *. Only some compounds are listed: those with a hit (about 1.3% of all), similar ones and a draw of the others.

Screening CCOC(=O)[C@@]12CCCC3=C1N(CCC3)C(=O)[C@H]2CC(=O)NCCCN1CCCC1=O returned KLK7 zymogen act 0, NPR1 activator 1 and GC-B act -8.
O=C(N/N=C/c1cccc([N+](=O)[O-])c1)c1cccc2cc[nH]c12 was read as KLK7 zymogen act 0, NPR1 activator -1, HIF activator 1 and GC-B act -1.
Screening C=C(C)Cn1c2ccc(NC(=O)NCCc3cccs3)cc2c(=O)n1C returned KLK7 zymogen act 26*, NPR1 activator 1, GC-B act 2, KLK7 act conf 19*, EDANS interfere 9.8* and EDANS interf >70.
For Cc1cc(C)c2c(N)c(C(=O)NNC(=O)c3ccccc3)sc2n1 the results were KLK7 zymogen act 6, NPR1 activator 2, HIF activator 0 and GC-B act -2.
For CC(=O)c1ccc([C@H](O)[C@@H](C(=O)N(C)c2ccccc2)C2CC2)cc1 the results were KLK7 zymogen act 0, NPR1 activator -3 and GC-B act -2.
O=C(NC1CC1)c1ccc(-c2cnc3cccnn23)cc1 was read as KLK7 zymogen act 77*, NPR1 activator 3, GC-B act -4, KLK7 act conf 83* and EDANS interfere 79*.
`COc1ccccc1NC(=O)COC(=O)c1[nH]c(=O)[nH]c(=O)c1N` gave KLK7 zymogen act 84*, NPR1 activator 2, GC-B act 3, KLK7 act conf 120* and EDANS interfere 121*.
CCCC[C@H]1C2CC(OC(=O)Nc3cccc(C(F)(F)F)c3)C(C2)[C@H]2CCCCN21 (stereo not given in full) was read as KLK7 zymogen act 0, NPR1 activator -7 and GC-B act 7.
Screening COC(=O)CSc1ccc(C#N)c(SCC(=O)OC)c1 returned KLK7 zymogen act 17*, NPR1 activator 9, HIF activator 0, GC-B act -3, KLK7 act conf 27* and EDANS interfere 27*.
CCn1c2ccccc2c2cc(NC(=O)COC(=O)c3cccc(OC)c3)ccc21 was read as KLK7 zymogen act 0, NPR1 activator 4 and GC-B act 1.
Screening Cn1c(C(=O)NCC2CCCO2)cc2c(=O)n3ccccc3nc21 (stereo not given) returned KLK7 zymogen act 59*, NPR1 activator 15, HIF activator 2, GC-B act 4, KLK7 act conf 68* and EDANS interfere 73*.
For Cc1onc(-c2ccc(Cl)cc2)c1-c1ccn(S(=O)(=O)c2ccccc2)n1 the results were KLK7 zymogen act 0, NPR1 activator -8 and GC-B act -7.
Screening CC(=O)Oc1ccc2cc(-c3nc4ccccc4n3C)c(=O)oc2c1 returned KLK7 zymogen act 39*, NPR1 activator 13, HIF activator 2, GC-B act 5, KLK7 act conf 76* and EDANS interfere 80*.
For COc1ccc(/C=C/C(=O)c2ccoc2)cc1 the results were KLK7 zymogen act 3, NPR1 activator -4, HIF activator 1 and GC-B act -3.
CCc1ccc(-c2cc(C(=O)NN3CCOCC3)c3ccccc3n2)s1 was read as KLK7 zymogen act 49*, NPR1 activator 1, HIF activator 1, GC-B act -1, KLK7 act conf 79* and EDANS interfere 68*.
Screening O=S(=O)(c1ccc(Cl)cc1)N1CCN(Cc2ccc(O)c3ncccc23)CC1 returned KLK7 zymogen act 0, NPR1 activator 5, HIF activator 4 and GC-B act 3.
For O=C1N(CCCO)CCC12CCC(c1ccccc1)CC2 (stereo not given) the results were KLK7 zymogen act 0, NPR1 activator 1 and GC-B act 2.
Screening COc1ccc(/C=N/NC(=O)c2ccccc2O)cc1COc1ccccn1 returned KLK7 zymogen act 0, NPR1 activator 7, HIF activator 0 and GC-B act 2.
COc1ccc(-c2cc(C(=O)Nc3ccc(S(N)(=O)=O)cc3)c3ccccc3n2)cc1OC was read as KLK7 zymogen act 131*, NPR1 activator 6, HIF activator 1, GC-B act 1, KLK7 act conf 77* and EDANS interfere 95*.
O=C(CSc1nnc(-c2ccncc2)n1-c1ccc(Br)cc1)c1ccccc1 was read as KLK7 zymogen act 1, NPR1 activator -9 and GC-B act -12.
Screening COCCN1C(=O)C2=C(C1=O)C1N(C)c3ccccc3[C@@]13C[C@@H](CO)N(C(C)=O)C3=N2 (stereo not given in full) returned KLK7 zymogen act -1, NPR1 activator 3 and GC-B act 0.
CCNC(=S)N1CCc2cc(OC)c(OC)cc2C1COc1ccccc1OC (stereo not given) was read as KLK7 zymogen act 58*, NPR1 activator 5, HIF activator -1, GC-B act 8, KLK7 act conf 30* and EDANS interfere 36*.
C[C@@H]1COc2cc(Br)ccc2S(=O)(=O)N1Cc1cn(Cc2ccccc2)nn1 was read as KLK7 zymogen act 0, NPR1 activator -4 and GC-B act -1.
`CCC(=O)Oc1ccc2c(c1)O/C(=C\c1ccco1)C2=O` gave KLK7 zymogen act 51*, NPR1 activator 3, HIF activator 0, GC-B act 2, KLK7 act conf 478* and EDANS interfere 467*.
`CCOc1ccccc1Oc1c(C)oc2cc(OC(=O)c3ccco3)ccc2c1=O` gave KLK7 zymogen act 28*, NPR1 activator -2, HIF activator 0, GC-B act 7, KLK7 act conf 272* and EDANS interfere 238*.
Screening O=C(CSc1nnc(-c2cccnc2)n1Cc1ccco1)Nc1cccc(O)c1 returned KLK7 zymogen act 0, NPR1 activator 1, HIF activator -1 and GC-B act 4.
`CCN1C(=O)c2cccc3c(S(=O)(=O)N4CCCC4C(=O)O)ccc1c23` (stereo not given) gave KLK7 zymogen act 37*, NPR1 activator 0, HIF activator 1, GC-B act 4, KLK7 act conf 22* and EDANS interfere 24*.
`Cc1ccc(NC(=O)CN(C)C(=O)C(C)OC(=O)c2ccccc2NCCO)cc1` (stereo not given) gave KLK7 zymogen act 21*, NPR1 activator 0, HIF activator 0, GC-B act -3, KLK7 act conf -2 and EDANS interfere -1.
